From PubChem BioAssay AID588683 (Broad Institute, 2011)
Measured potencies and affinities stand elsewhere. The source made the active and inactive calls. No rule for the calls is given here.

Target: Kelch-like ECH-associated protein 1 (Homo sapiens) + Nuclear factor erythroid 2-related factor 2 (Homo sapiens) (UniProt Q14145+Q16236)
Experiment: disruptors of Keap1 binding to Nrf2 peptide – biochemical, fluorescence polarization, cherry-picked samples, dose response (AID 588683);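 also: Kelch domain of Keap1 binding a fluorescein-labelled 9mer Nrf2 peptide; more negative means stronger inhibition of peptide binding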
Details: plate reader; series mostly up to 26 µM

Sequence of Kelch-like ECH-associated protein 1 (Homo sapiens) + Nuclear factor erythroid 2-related factor 2 (Homo sapiens) (Q14145 whole entry, looked up, the tested form may be a part): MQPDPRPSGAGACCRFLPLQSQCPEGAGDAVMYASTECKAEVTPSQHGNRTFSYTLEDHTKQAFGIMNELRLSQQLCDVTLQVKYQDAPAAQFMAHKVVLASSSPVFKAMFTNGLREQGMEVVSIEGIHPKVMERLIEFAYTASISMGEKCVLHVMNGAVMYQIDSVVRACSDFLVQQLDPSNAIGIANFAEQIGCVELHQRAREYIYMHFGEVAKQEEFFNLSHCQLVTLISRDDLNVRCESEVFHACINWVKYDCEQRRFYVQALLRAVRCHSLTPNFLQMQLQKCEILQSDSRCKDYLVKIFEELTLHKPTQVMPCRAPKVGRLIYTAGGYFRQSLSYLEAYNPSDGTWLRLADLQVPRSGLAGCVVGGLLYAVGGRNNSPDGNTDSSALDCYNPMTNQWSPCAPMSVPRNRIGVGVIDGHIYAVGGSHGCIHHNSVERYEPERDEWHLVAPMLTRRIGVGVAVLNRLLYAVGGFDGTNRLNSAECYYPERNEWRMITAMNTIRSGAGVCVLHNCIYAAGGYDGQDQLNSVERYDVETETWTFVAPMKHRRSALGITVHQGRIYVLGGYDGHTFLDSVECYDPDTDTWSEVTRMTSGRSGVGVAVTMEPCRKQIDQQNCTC
Sequence of Kelch-like ECH-associated protein 1 (Homo sapiens) + Nuclear factor erythroid 2-related factor 2 (Homo sapiens) (Q16236 whole entry, looked up, the tested form may be a part): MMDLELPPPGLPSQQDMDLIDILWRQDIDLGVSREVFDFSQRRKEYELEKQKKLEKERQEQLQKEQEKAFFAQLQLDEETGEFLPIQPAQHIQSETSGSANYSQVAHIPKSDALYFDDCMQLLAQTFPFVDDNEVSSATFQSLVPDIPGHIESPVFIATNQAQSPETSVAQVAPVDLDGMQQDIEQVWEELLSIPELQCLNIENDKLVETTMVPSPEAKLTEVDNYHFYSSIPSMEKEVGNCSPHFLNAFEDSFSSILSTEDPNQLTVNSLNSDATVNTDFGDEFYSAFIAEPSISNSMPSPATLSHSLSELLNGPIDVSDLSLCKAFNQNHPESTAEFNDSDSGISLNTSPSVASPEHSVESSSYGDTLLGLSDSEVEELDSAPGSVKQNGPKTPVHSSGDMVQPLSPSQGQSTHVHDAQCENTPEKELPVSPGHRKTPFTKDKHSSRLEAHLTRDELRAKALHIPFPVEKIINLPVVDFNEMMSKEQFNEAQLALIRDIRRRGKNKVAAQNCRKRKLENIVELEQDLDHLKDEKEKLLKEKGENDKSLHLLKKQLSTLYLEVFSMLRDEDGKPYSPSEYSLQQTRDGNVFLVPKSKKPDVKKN

outcome, inactive:
COc1ccc(OC)c(S(=O)(=O)Nc2ccc(F)cc2)c1, CCCCC1OC2(C)OC(=N)C1(C#N)C(C#N)(C#N)C2c1ccccc1 (stereo not drawn), CC1(C)CC(=O)C2=C(C1)OC(N)=C(C#N)C2c1ccccc1[N+](=O)[O-] (stereo not drawn), CC(C)NC(=O)N(C)C[C@H]1Oc2ccc(NS(=O)(=O)c3cn(C)cn3)cc2C(=O)N([C@H](C)CO)C[C@@H]1C, COc1ccc(NC(=S)N2CCN(Cc3ccc(C)cc3)CC2)cc1, CC(=O)N1CCN(S(=O)(=O)c2cccc(C(=O)NNC(=O)c3ccc(Br)cc3)c2)CC1, COc1cc2c3nnc(-c4ccc(F)cc4)c-3cn(Cc3ccc(C)cc3)c2cc1OC, CC(=O)c1ccc2c(c1)C1C=CCC1C(C(=O)O)N2 (stereo not drawn), O=C1NC(c2cc(Cl)cc([N+](=O)[O-])c2O)Nc2ccccc21 (stereo not drawn), CCCCC1OC23CCCCC2C(C#N)(C(=N)O3)C1(C#N)C#N (stereo not drawn), O=C(Nc1ccccc1C(=O)N1CCCCCC1)c1ccc(F)cc1, Cc1cscc1NC(=O)/C=C/C(=O)O, O=C(CSC1=NNC(c2ccccn2)S1)Nc1cccc(Cl)c1 (stereo not drawn), Cn1ccnc1Sc1cc(NCCCO)c([N+](=O)[O-])c2nonc12, Fc1ccc(C2=CC(c3ccco3)n3ncnc3N2)cc1 (stereo not drawn), CN(C)CCN(C)Cc1c2ccccc2c(CN(C)CCN(C)C)c2ccccc12, O=C1C=CC(=O)c2c(O)c(N3CCN(CCOCCO)CC3)c(Br)c(O)c21, O=C(NNS(=O)(=O)c1ccc(F)cc1)c1ccc(O)cc1, COc1cccc(NC(=O)CN(C)CC(=O)NCc2ccco2)c1, CCOC(=O)c1c(C)oc2c1c(C=NCCO)c(O)c1ccccc12, CC(=O)Nc1ccc(NS(=O)(=O)c2ccc3c(c2)oc(=O)n3C)cc1, Nc1c(C(=O)Nc2ccccc2F)sc2nc(Cc3ccccc3)cc(C(F)(F)F)c12, CC1CCN(C(=O)Cn2cc(C(F)(F)F)ccc2=O)c2ccccc2S1 (stereo not drawn), O=C(CSc1nc2ccccc2c(=O)n1CCCN1CCOCC1)Nc1ccccc1OC(F)F, Cc1[nH]nc2c1C(CC(C)C)C(C#N)=C(N)O2 (stereo not drawn), O=C(CSCC(=O)Nc1ccccc1)N/N=C/c1c(O)ccc2ccccc12, COC(=O)c1ccc(OC(=O)CN2C(=O)c3ccccc3C2=O)cc1, CCn1nnnc1SCC(=O)N(C)C1CCS(=O)(=O)C1 (stereo not drawn), O=C(CCc1ccccc1)NNc1ccc(F)cc1, O=C1CC(Cc2ccc(Cl)cc2)C(=O)N1c1cc(Cl)ccn1 (stereo not drawn), CC(C)C(C(=O)O)N1C(=O)/C(=C/C=C/c2ccco2)SC1=S (stereo not drawn), CCOC(=O)C(C)(C)N(Cc1ccccc1C)S(=O)(=O)c1ccc(Cl)c([N+](=O)[O-])c1, NC(=O)C1CCN(C2=C(Cl)C(=O)c3ccccc3C2=O)CC1, COc1ccc(C2=CC(c3ccco3)n3ncnc3N2)cc1 (stereo not drawn), CCOC(=O)c1c(NC(=O)CN2CCN(S(=O)(=O)c3cc(Cl)ccc3Cl)CC2)sc(C(=O)N(C)C)c1C, O=C(Cc1ccc(S(=O)(=O)N2CCOCC2)s1)Nc1nc2c(s1)CCCC2, O=C(NNc1ncnc2sccc12)c1ccc(Cl)cc1, CC(Sc1nc2ccccc2s1)C(=O)Nc1nnc(C(C)C)s1 (stereo not drawn)
